# PubChem BioAssay AID1159580 (chemical genetic matrix, 2015)
# Among all 5,500 compounds or so, about 2,000 (36%) were called active. Another 18% or so got no clear call; they are omitted. The list shows a part of the results. Values without a mark were called inactive. No stated cut-off is given here; in the data, active means normalized growth mostly below about 0.91 (no sharp cut-off); inconclusive means no clear call, values can overlap the other calls; inactive means mostly above about 0.92.
# Test: chemical genetic growth profiling, strain panel (AID 1159580);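 further: tested at 20 µM; growth read once vehicle control cultures reached saturation at 30 °C; 1 = growth at the plate median or of vehicle wells; lower values mean less growth of the strain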
# Conditions: growth OD
# [1] = S. cerevisiae deletion strains, locus YGR078C, strain PAC10, active compounds read low
# [2] = S. cerevisiae deletion strains, locus YNL128W, strain TEP1, active compounds read low
# [3] = S. cerevisiae deletion strains, locus YNL322C, strain KRE1, active compounds read low
# [4] = S. cerevisiae deletion strains, locus YHR030C, strain SLT2, active compounds read low
# [5] = S. cerevisiae deletion strains, locus YJL095W, strain BCK1, active compounds read low
structure (smiles),measurement,setting,value
C[N+]1(C)CCc2cc3c(cc2[C@H]1[C@@H]1OC(=O)c2c1ccc1c2OCO1)OCO3,normalized growth,"S. cerevisiae deletion strains, locus YAL040C, strain CLN3, active compounds read low",0.982
same,normalized growth,"S. cerevisiae deletion strains, locus YDR150W, strain NUM1, active compounds read low",0.997
same,normalized growth,"S. cerevisiae deletion strains, locus YER002W, strain NOP16, active compounds read low",0.991
same,normalized growth,[1],1.01
same,normalized growth,[2],1
same,normalized growth,"S. cerevisiae deletion strains, locus YNL153C, strain GIM3, active compounds read low",0.998
same,normalized growth,"S. cerevisiae deletion strains, locus YNL175C, strain NOP13, active compounds read low",0.987
same,normalized growth,"S. cerevisiae deletion strains, locus YNL197C, strain WHI3, active compounds read low",1.05
same,normalized growth,"S. cerevisiae deletion strains, locus YNL224C, strain SQS1, active compounds read low",0.994
same,normalized growth,[3],1.01
same,normalized growth,"S. cerevisiae deletion strains, locus YOR083W, strain WHI5 (second series), active compounds read low",1
same,normalized growth,"S. cerevisiae deletion strains, locus YPL055C, strain LGE1, active compounds read low",1.01
CCCCCCCCCCCC(=O)OCC(COP(=O)(O)OCC(O)COP(=O)(O)OCC(COC(=O)CCCCCCCCCCC)OC(=O)CCCCCCCCCCC)OC(=O)CCCCCCCCCCC (centres undefined),normalized growth,"S. cerevisiae deletion strains, locus YBR021W, strain FUR4, active compounds read low",0.99
same,normalized growth,"S. cerevisiae deletion strains, locus YBR229C, strain ROT2, active compounds read low",0.967
same,normalized growth,"S. cerevisiae deletion strains, locus YCL029C, strain bik1, active compounds read low",1.01
same,normalized growth,"S. cerevisiae deletion strains, locus YDL035C, strain GPR1, active compounds read low",0.663 (active)
same,normalized growth,"S. cerevisiae deletion strains, locus YDL074C, strain BRE1, active compounds read low",0.72 (active)
same,normalized growth,"S. cerevisiae deletion strains, locus YDL101C, strain DUN1, active compounds read low",0.839 (active)
same,normalized growth,"S. cerevisiae deletion strains, locus YDL185W, strain tfp1, active compounds read low",0.981
same,normalized growth,"S. cerevisiae deletion strains, locus YDL192W, strain arf1, active compounds read low",0.972
same,normalized growth,"S. cerevisiae deletion strains, locus YDR101C, strain arx1, active compounds read low",1.03
same,normalized growth,"S. cerevisiae deletion strains, locus YDR162C, strain NBP2, active compounds read low",0.55 (active)
same,normalized growth,"S. cerevisiae deletion strains, locus YDR318W, strain mcm21, active compounds read low",1
same,normalized growth,"S. cerevisiae deletion strains, locus YDR388W, active compounds read low",1.01
same,normalized growth,"S. cerevisiae deletion strains, locus YDR502C, strain sam2, active compounds read low",0.978
same,normalized growth,"S. cerevisiae deletion strains, locus YEL061C, strain CIN8, active compounds read low",0.861 (active)
same,normalized growth,"S. cerevisiae deletion strains, locus YER110C, active compounds read low",1.03
same,normalized growth,"S. cerevisiae deletion strains, locus YER155C, strain BEM2, active compounds read low",1.02
same,normalized growth,"S. cerevisiae deletion strains, locus YER167W, strain BCK2, active compounds read low",0.953
same,normalized growth,"S. cerevisiae deletion strains, locus YGL078C, strain dbp3, active compounds read low",1.02
same,normalized growth,"S. cerevisiae deletion strains, locus YGL086W, strain mad1, active compounds read low",0.927 (active)
same,normalized growth,"S. cerevisiae deletion strains, locus YGL248W, strain PDE1, active compounds read low",0.876 (active)
same,normalized growth,[1],0.879
same,normalized growth,"S. cerevisiae deletion strains, locus YGR135W, strain pre9, active compounds read low",0.923
same,normalized growth,"S. cerevisiae deletion strains, locus YGR229C, strain SMI1, active compounds read low",0.181 (active)
same,normalized growth,"S. cerevisiae deletion strains, locus YGR252W, strain gcn5, active compounds read low",0.887
same,normalized growth,[4],0.965
same,normalized growth,"S. cerevisiae deletion strains, locus YHR079C, strain IRE1 (second series), active compounds read low",1.04
same,normalized growth,"S. cerevisiae deletion strains, locus YHR094C, strain hxt1, active compounds read low",1.03
same,normalized growth,"S. cerevisiae deletion strains, locus YHR129C, strain ARP1, active compounds read low",0.902 (active)
same,normalized growth,"S. cerevisiae deletion strains, locus YHR200W, strain rpn10, active compounds read low",0.995
same,normalized growth,"S. cerevisiae deletion strains, locus YIL066C, strain RNR3, active compounds read low",0.633 (active)
same,normalized growth,"S. cerevisiae deletion strains, locus YIL073C, strain SPO22, active compounds read low",0.524 (active)
same,normalized growth,"S. cerevisiae deletion strains, locus YIL125W, strain kgd1, active compounds read low",1.03
same,normalized growth,"S. cerevisiae deletion strains, locus YIR030C, strain dcg1, active compounds read low",1.03
same,normalized growth,[5],0.816
same,normalized growth,"S. cerevisiae deletion strains, locus YJL134W, strain LCB3, active compounds read low",0.975
same,normalized growth,"S. cerevisiae deletion strains, locus YJL168C, strain set2, active compounds read low",1
same,normalized growth,"S. cerevisiae deletion strains, locus YJL187C, strain SWE1 (second series), active compounds read low",0.703 (active)
same,normalized growth,"S. cerevisiae deletion strains, locus YJR043C, strain POL32, active compounds read low",0.632 (active)
same,normalized growth,"S. cerevisiae deletion strains, locus YKL009W, strain mrt4, active compounds read low",1.09
same,normalized growth,"S. cerevisiae deletion strains, locus YKL068W, active compounds read low",1.03
same,normalized growth,"S. cerevisiae deletion strains, locus YKL085W, strain MDH1 (second series), active compounds read low",1.01
same,normalized growth,"S. cerevisiae deletion strains, locus YKL085W, strain MDH1, active compounds read low",1.01
same,normalized growth,"S. cerevisiae deletion strains, locus YKL190W, strain CNB1, active compounds read low",0.682 (active)
same,normalized growth,"S. cerevisiae deletion strains, locus YKR001C, strain vps1, active compounds read low",0.986
same,normalized growth,"S. cerevisiae deletion strains, locus YLR039C, strain RIC1, active compounds read low",0.671 (active)
same,normalized growth,"S. cerevisiae deletion strains, locus YLR058C, strain SHM2, active compounds read low",0.811 (active)
same,normalized growth,"S. cerevisiae deletion strains, locus YLR102C, strain apc9, active compounds read low",1.02
same,normalized growth,"S. cerevisiae deletion strains, locus YLR262C, strain YPT6, active compounds read low",0.798
same,normalized growth,"S. cerevisiae deletion strains, locus YLR268W, strain sec22, active compounds read low",0.937
same,normalized growth,"S. cerevisiae deletion strains, locus YLR330W, strain CHS5, active compounds read low",0.964
same,normalized growth,"S. cerevisiae deletion strains, locus YLR342W, strain FKS1 (second series), active compounds read low",0.549 (active)
same,normalized growth,"S. cerevisiae deletion strains, locus YLR371W, strain rom2, active compounds read low",0.971
same,normalized growth,"S. cerevisiae deletion strains, locus YLR418C, strain cdc73, active compounds read low",0.765 (active)
same,normalized growth,"S. cerevisiae deletion strains, locus YML016C, strain PPZ1, active compounds read low",0.792 (active)
same,normalized growth,"S. cerevisiae deletion strains, locus YML032C, strain rad52, active compounds read low",1.03
same,normalized growth,"S. cerevisiae deletion strains, locus YML124C, strain tub3, active compounds read low",1.02
same,normalized growth,"S. cerevisiae deletion strains, locus YMR078C, strain ctf18, active compounds read low",1.02
same,normalized growth,"S. cerevisiae deletion strains, locus YMR223W, strain ubp8, active compounds read low",0.962
same,normalized growth,"S. cerevisiae deletion strains, locus YMR263W, strain SAP30, active compounds read low",0.923
same,normalized growth,"S. cerevisiae deletion strains, locus YMR307W, strain GAS1, active compounds read low",0.475 (active)
same,normalized growth,"S. cerevisiae deletion strains, locus YNL067W, strain RPL9B, active compounds read low",0.891
same,normalized growth,[2],0.589 (active)
same,normalized growth,"S. cerevisiae deletion strains, locus YNL233W, strain BNI4, active compounds read low",0.91
same,normalized growth,"S. cerevisiae deletion strains, locus YNL250W, strain rad50, active compounds read low",1.02
same,normalized growth,"S. cerevisiae deletion strains, locus YNL271C, strain bni1, active compounds read low",1
same,normalized growth,"S. cerevisiae deletion strains, locus YNL298W, strain CLA4, active compounds read low",1.01
same,normalized growth,"S. cerevisiae deletion strains, locus YNL307C, strain MCK1, active compounds read low",1.02
same,normalized growth,[3],0.715 (active)
same,normalized growth,"S. cerevisiae deletion strains, locus YNR052C, strain pop2, active compounds read low",0.975
same,normalized growth,"S. cerevisiae deletion strains, locus YOL006C, strain TOP1, active compounds read low",0.29 (active)
same,normalized growth,"S. cerevisiae deletion strains, locus YOL012C, strain htz1",0.377
same,normalized growth,"S. cerevisiae deletion strains, locus YOL147C, strain pex11, active compounds read low",1.02
same,normalized growth,"S. cerevisiae deletion strains, locus YOR061W, strain CKA2, active compounds read low",0.803 (active)
same,normalized growth,"S. cerevisiae deletion strains, locus YOR069W, strain VPS5, active compounds read low",0.951
same,normalized growth,"S. cerevisiae deletion strains, locus YOR136W, strain idh2, active compounds read low",1.01
same,normalized growth,"S. cerevisiae deletion strains, locus YOR144C, strain elg1, active compounds read low",1.01
same,normalized growth,"S. cerevisiae deletion strains, locus YOR184W, strain ser1, active compounds read low",0.926
same,normalized growth,"S. cerevisiae deletion strains, locus YOR316C, strain cot1, active compounds read low",1.02
same,normalized growth,"S. cerevisiae deletion strains, locus YPR119W, strain clb2, active compounds read low",1.03
same,normalized growth,"S. cerevisiae deletion strains, locus YPR141C, strain kar3, active compounds read low",1.02
same,normalized growth,"S. cerevisiae deletion strains, locus YPR163C, strain tif3, active compounds read low",1.02
same,normalized growth,"S. cerevisiae deletion strains, locus YPR167C, strain met16, active compounds read low",1.02
same,normalized growth,"S. cerevisiae deletion strains, strain wtn01, active compounds read low",0.947
same,normalized growth,"S. cerevisiae strains, strain wild type, active compounds read low",0.56 (active)
CCCCCCCCCCCCCCCC(=O)OCC(O)CO (centres undefined),normalized growth,[4],1
same,normalized growth,"S. cerevisiae deletion strains, locus YHR079C, strain IRE1, active compounds read low",0.99
same,normalized growth,[5],0.967
same,normalized growth,"S. cerevisiae deletion strains, locus YJR066W, strain TOR1, active compounds read low",0.936
same,normalized growth,"S. cerevisiae deletion strains, locus YLR113W, strain HOG1, active compounds read low",1
same,normalized growth,"S. cerevisiae deletion strains, locus YNL183C, strain NPR1, active compounds read low",0.93
same,normalized growth,"S. cerevisiae deletion strains, locus YOR231W, strain MKK1, active compounds read low",1.01
same,normalized growth,"S. cerevisiae deletion strains, locus YPL256C, strain CLN2, active compounds read low",1.02
